# Source: PubChem BioAssay (NCATS)
# Records with an inconclusive call do not appear. Entries that show only a call come without a potency. Calls of active or inactive are those of the source. The call rests on the fitted dose curve; in most records, active means well fitted inhibition curve with a large enough effect; inconclusive means small, poorly fitted or top-dose-only effect; inactive means flat fitted curve, though single readings scatter.
# Experiments:
# Assay in all cases: qHTS profiling for inhibitors of Plasmodium falciparum proliferation (AID 504749); further: nearly all actives have a fitted effect of over 60% in size
# Conditions in all cases: P. falciparum in erythrocytes, SYBR Green DNA, 72 h; series mostly up to 28.7 µM
# [1] = tested on: FAB9
# Procedure, shortened: (§1)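 Readout was DNA-dye fluorescence from lysed cultures, ex 485/em 535 nm. Parasitized red cells had grown 72 h with compound; data scaled between 0.29 uM artemisinin and DMSO wells and corrected using vehicle-only plates.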
# [2] = tested on: GB4
# Procedure, shortened: as §1
# [3] = tested on: HB3
# Procedure, shortened: as §1
# [4] = tested on: ICS
# Procedure, shortened: as §1
# [5] = tested on: JCK
# Procedure, shortened: as §1
# [6] = tested on: N140
# Procedure, shortened: as §1
# [7] = tested on: P93_24
# Procedure, shortened: as §1
# [8] = tested on: P94_40
# Procedure, shortened: as §1
# [9] = tested on: PAD
# Procedure, shortened: as §1
# [10] = tested on: PC15
# Procedure, shortened: as §1
# Potency means the concentration at half of the fitted maximal effect.
Compound,Potency [1],Potency [2],Potency [3],Potency [4],Potency [5],Potency [6],Potency [7],Potency [8],Potency [9],Potency [10]
CC(=O)Nc1ccc(S(=O)(=O)Nc2ccc([N+](=O)[O-])cc2)cc1,inactive,inactive,inactive,inactive,inactive,inactive,inactive,inactive,inactive,inactive
COc1ccc(/C=N/NC(=O)c2ccncc2)cc1OC,inactive,inactive,inactive,inactive,inactive,inactive,inactive,inactive,inactive,inactive
CCCCCCCCCCCCCCCCO,inactive,inactive,inactive,inactive,inactive,inactive,inactive,inactive,inactive,inactive
O=C(O)CCNC(=O)c1ccccc1,inactive,inactive,inactive,inactive,inactive,inactive,inactive,inactive,inactive,inactive
Cc1c[nH]c2ccccc12,inactive,inactive,inactive,inactive,inactive,inactive,inactive,inactive,inactive,inactive
COc1cc(C(=S)N2CCOCC2)ccc1O,inactive,inactive,inactive,inactive,inactive,inactive,inactive,inactive,inactive,inactive
O=C(O)P(=O)(O)O,inactive,inactive,inactive,inactive,inactive,inactive,inactive,inactive,inactive,inactive
COc1cc(C(=O)NCc2ccc(OCCN(C)C)cc2)cc(OC)c1OC,inactive,inactive,inactive,inactive,inactive,inactive,inactive,inactive,inactive,inactive
CC(=O)NO,inactive,inactive,inactive,inactive,inactive,inactive,inactive,inactive,inactive,inactive
C/C=C/C=N/NC(=O)c1ccncc1,inactive,inactive,inactive,inactive,inactive,inactive,inactive,inactive,inactive,inactive
CCCCCCCCCCCCCCCC(=O)O,inactive,inactive,inactive,inactive,inactive,inactive,inactive,inactive,inactive,inactive
COc1cc(C)nc(-n2nc(C)cc2OC)n1,inactive,inactive,inactive,inactive,inactive,inactive,inactive,inactive,inactive,inactive
CC(=O)Oc1ccc(C)cc1,inactive,inactive,inactive,inactive,inactive,inactive,inactive,inactive,inactive,inactive
CCCCCCCCCCCCSCCOCCO,inactive,inactive,inactive,inactive,inactive,inactive,inactive,inactive,inactive,inactive
CC1(COc2ccc(CC3SC(=O)NC3=O)cc2)CCCCC1 (stereo unspecified),inactive,inactive,inactive,inactive,inactive,inactive,inactive,inactive,inactive,inactive
COc1cc(NS(=O)(=O)c2ccc(N)cc2)ncn1,inactive,inactive,inactive,inactive,inactive,inactive,inactive,inactive,inactive,inactive
CC(=O)NC(=O)c1ccccc1O,inactive,inactive,inactive,inactive,inactive,inactive,inactive,inactive,inactive,inactive
O=C(O)CCC(=O)Nc1ccc(S(=O)(=O)Nc2nccs2)cc1,inactive,inactive,inactive,inactive,inactive,inactive,inactive,inactive,inactive,inactive
Nc1nc(N)c(-c2ccccc2)s1,inactive,inactive,inactive,inactive,inactive,inactive,inactive,inactive,inactive,inactive
NC(=O)n1c(O)c(C(=O)c2cccs2)c2cc(Cl)ccc21,inactive,inactive,inactive,inactive,inactive,inactive,inactive,inactive,inactive,inactive
CCOC(=O)c1c(N)sc2c1CCN(Cc1ccccc1)C2,4.47 µM (active),4.26 µM (active),3.55 µM (active),5.01 µM (active),11.2 µM (active),12.6 µM (active),5.01 µM (active),5.62 µM (active),,
CCC1Nc2cc(Cl)c(S(N)(=O)=O)cc2S(=O)(=O)N1 (stereo unspecified),inactive,inactive,inactive,inactive,inactive,inactive,inactive,inactive,inactive,inactive
O[C@@H](c1cc(C(F)(F)F)nc2c(C(F)(F)F)cccc12)[C@H]1CCCCN1,0.0708 µM (active),0.0269 µM (active),0.0562 µM (active),0.0089 µM (active),17.8 µM (active),0.01 µM (active),0.0316 µM (active),0.0126 µM (active),0.0112 µM (active),

Compound,Potency [1],Potency [2],Potency [3],Potency [4],Potency [5],Potency [6],Potency [7],Potency [8],Potency [9],Potency [10]
CC(C)Cc1ccc(CC(=O)O)cc1,inactive,inactive,inactive,inactive,inactive,inactive,inactive,inactive,inactive,inactive
Cc1cccc(C)c1NC(=O)CN1CCCC1,inactive,inactive,inactive,inactive,inactive,inactive,inactive,inactive,inactive,inactive
CNCCCCOc1ccccc1Cc1ccccc1,inactive,1.69 µM (active),inactive,11.2 µM (active),,,,,,
Cc1ccccc1OCC(O)CO (stereo unspecified),inactive,inactive,inactive,inactive,inactive,inactive,inactive,inactive,inactive,inactive
O=C1C(CCS(=O)c2ccccc2)C(=O)N(c2ccccc2)N1c1ccccc1 (stereo unspecified),inactive,inactive,inactive,inactive,inactive,inactive,inactive,inactive,inactive,inactive
NC(=O)c1ccccc1O,inactive,inactive,inactive,inactive,inactive,inactive,inactive,inactive,inactive,inactive
CC(=O)OC[C@H]1O[C@@H](n2ncc(=O)[nH]c2=O)[C@H](OC(C)=O)[C@@H]1OC(C)=O,inactive,inactive,inactive,inactive,inactive,inactive,inactive,inactive,inactive,inactive
CCOC(=O)[C@H](CCc1ccccc1)N[C@@H](C)C(=O)N1[C@H](C(=O)O)C[C@H]2CCCC[C@@H]21,inactive,inactive,inactive,inactive,inactive,inactive,inactive,inactive,inactive,inactive
O=C(Nc1ncc([N+](=O)[O-])s1)c1cccs1,inactive,inactive,inactive,inactive,inactive,inactive,inactive,inactive,inactive,inactive
CCOC(=O)Nc1ccc2c(c1)N(C(=O)CCN1CCOCC1)c1ccccc1S2,inactive,inactive,inactive,inactive,inactive,inactive,inactive,inactive,inactive,inactive
Nc1ccc(C(=O)NCC(=O)O)cc1,inactive,inactive,inactive,inactive,inactive,inactive,inactive,inactive,inactive,inactive
CCCCCCCCCCCCCC(=O)OC(C)C,inactive,inactive,inactive,inactive,inactive,inactive,inactive,inactive,inactive,inactive
O=C(O)Cc1csc(-c2ccc(Cl)cc2)n1,inactive,inactive,inactive,inactive,inactive,inactive,inactive,inactive,inactive,inactive
O=C(NCCc1c[nH]c2ccccc12)c1cccnc1,inactive,inactive,inactive,inactive,inactive,inactive,inactive,inactive,inactive,inactive
c1ccc(-c2nc[nH]c2-c2ccccc2)cc1,inactive,inactive,inactive,inactive,inactive,inactive,inactive,inactive,inactive,inactive
Nc1nc(-c2ccccc2)c(Br)c(=O)[nH]1,inactive,inactive,inactive,inactive,inactive,inactive,inactive,inactive,inactive,inactive
CC1=C(C(=O)O)N2C(=O)[C@@H](NC(=O)[C@H](N)c3ccccc3)[C@H]2SC1,inactive,inactive,inactive,inactive,inactive,inactive,inactive,inactive,inactive,inactive
CCOc1ccccc1C(N)=O,inactive,inactive,inactive,inactive,inactive,inactive,inactive,inactive,inactive,inactive
CN(C)CCC[C@@]1(c2ccc(F)cc2)OCc2cc(C#N)ccc21,inactive,inactive,inactive,inactive,inactive,inactive,inactive,inactive,inactive,inactive
N#CCC(=O)NN,inactive,inactive,inactive,inactive,inactive,inactive,inactive,inactive,inactive,inactive
C#C[C@]1(O)CC[C@H]2[C@@H]3CCC4=Cc5oncc5C[C@]4(C)[C@H]3CC[C@@]21C,inactive,inactive,inactive,inactive,inactive,inactive,inactive,inactive,inactive,inactive
NS(=O)(=O)c1cc(C(=O)O)cc(N2CCCC2)c1Oc1ccccc1,inactive,inactive,inactive,inactive,inactive,inactive,inactive,inactive,inactive,inactive
O=c1[nH]c(=O)n([C@H]2C[C@H](O)[C@@H](CO)O2)cc1F,inactive,inactive,inactive,inactive,inactive,inactive,inactive,inactive,inactive,inactive
